This note sets out measurements from the supplement of paper PMC7724964.

What all share (experiment): phage ELISA signal ratio (GST-PRM binding over GST background); higher = stronger binding of peptide-phage to the PRM
In general terms: In an ELISA, binding on a coated surface is turned into a signal by an enzyme label.

In assay [1] the target is T1, FKBP3 109-224 FKBP_C (domain begin residue: 109, domain end residue: 224), Q00688.
T1 chain: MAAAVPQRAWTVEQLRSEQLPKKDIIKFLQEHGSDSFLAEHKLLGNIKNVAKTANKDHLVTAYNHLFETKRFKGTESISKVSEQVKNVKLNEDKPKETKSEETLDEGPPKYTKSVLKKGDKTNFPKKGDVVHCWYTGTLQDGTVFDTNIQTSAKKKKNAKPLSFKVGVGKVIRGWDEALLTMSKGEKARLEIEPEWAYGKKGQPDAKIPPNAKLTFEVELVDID
The method, boiled down: (§1)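 Each value is the phage ELISA signal on the glutathione S-transferase (GST)-domain fusion divided by the signal on GST alone. Human peptide recognition domains were expressed in 96-well plates, fused to the C-terminus of GST, and selected against an M13 phage library carrying randomized, cysteine-free, glycine-flanked hexadecapeptides on the gene-8 major coat protein. After five selection rounds, approximately 48 individual clones from rounds 4 and 5 were tested by phage ELISA, and positive clones were sequenced.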

Assay [2] concerns the target T2, DYNLL2 1-89 Dynein_light (domain begin residue: 1, domain end residue: 89), Q96FJ2.
T2 chain: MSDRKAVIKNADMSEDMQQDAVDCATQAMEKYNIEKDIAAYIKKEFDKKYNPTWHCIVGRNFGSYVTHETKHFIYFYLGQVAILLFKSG
The method, boiled down:
as §1

Assay [3] addresses T3, ESRRG 219-458 Hormone_recep (domain begin residue: 219, domain end residue: 458), P62508.
T3 chain: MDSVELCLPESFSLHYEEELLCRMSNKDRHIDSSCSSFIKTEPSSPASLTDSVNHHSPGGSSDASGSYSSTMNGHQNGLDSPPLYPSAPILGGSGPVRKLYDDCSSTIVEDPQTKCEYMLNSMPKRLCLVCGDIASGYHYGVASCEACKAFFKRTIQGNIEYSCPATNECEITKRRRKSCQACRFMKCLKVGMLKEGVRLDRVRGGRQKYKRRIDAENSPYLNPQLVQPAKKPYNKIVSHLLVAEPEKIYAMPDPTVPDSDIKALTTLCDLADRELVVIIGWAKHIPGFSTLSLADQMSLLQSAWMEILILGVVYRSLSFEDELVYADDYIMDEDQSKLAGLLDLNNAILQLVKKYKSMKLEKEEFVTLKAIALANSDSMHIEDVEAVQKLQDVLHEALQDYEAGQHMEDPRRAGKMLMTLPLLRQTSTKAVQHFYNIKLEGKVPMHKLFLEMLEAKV
Summed up:
as §1

Assay [4] addresses EIF4E 2-217 IF4E (domain begin residue: 2, domain end residue: 217), P06730. Summed up:
as §1

Assay [5] deals with PCMT1 1-227 PCMT (domain begin residue: 1, domain end residue: 227), P22061. Summed up: as §1
In assay [6] the target is T4, ESRRA 179-423 Hormone_recep (domain begin residue: 179, domain end residue: 423), P11474.
T4 chain: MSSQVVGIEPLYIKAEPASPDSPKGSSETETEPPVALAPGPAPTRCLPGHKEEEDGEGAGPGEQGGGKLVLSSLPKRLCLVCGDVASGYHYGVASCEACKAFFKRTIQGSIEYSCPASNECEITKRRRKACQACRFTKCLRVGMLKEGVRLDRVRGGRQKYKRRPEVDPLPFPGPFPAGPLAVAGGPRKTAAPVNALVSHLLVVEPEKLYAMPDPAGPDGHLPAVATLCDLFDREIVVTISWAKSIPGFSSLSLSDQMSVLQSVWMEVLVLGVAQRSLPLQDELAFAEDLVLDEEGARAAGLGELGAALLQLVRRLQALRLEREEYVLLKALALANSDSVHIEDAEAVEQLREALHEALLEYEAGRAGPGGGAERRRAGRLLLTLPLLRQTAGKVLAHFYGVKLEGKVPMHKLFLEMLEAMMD
Summed up: as §1

Assay [7] deals with T5, EEF1A2 240-332 GTP_EFTU_D2 (domain begin residue: 240, domain end residue: 332), Q05639.
T5 chain: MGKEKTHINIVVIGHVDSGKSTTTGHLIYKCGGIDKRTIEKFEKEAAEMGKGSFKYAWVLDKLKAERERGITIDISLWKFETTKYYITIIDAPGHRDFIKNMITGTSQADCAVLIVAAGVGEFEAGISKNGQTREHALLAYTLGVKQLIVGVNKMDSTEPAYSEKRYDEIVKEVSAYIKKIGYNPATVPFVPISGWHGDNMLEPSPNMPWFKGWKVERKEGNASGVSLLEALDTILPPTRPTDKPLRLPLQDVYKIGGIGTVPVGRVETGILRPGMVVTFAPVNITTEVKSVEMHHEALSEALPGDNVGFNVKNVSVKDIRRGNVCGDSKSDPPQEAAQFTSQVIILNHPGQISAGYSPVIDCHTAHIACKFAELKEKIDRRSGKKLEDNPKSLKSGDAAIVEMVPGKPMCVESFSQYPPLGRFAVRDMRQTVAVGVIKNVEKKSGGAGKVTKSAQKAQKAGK
The method, boiled down:
as §1

The target in assay [8] is T6, ESR2 263-500 Hormone_recep (domain begin residue: 263, domain end residue: 500), Q92731.
T6 chain: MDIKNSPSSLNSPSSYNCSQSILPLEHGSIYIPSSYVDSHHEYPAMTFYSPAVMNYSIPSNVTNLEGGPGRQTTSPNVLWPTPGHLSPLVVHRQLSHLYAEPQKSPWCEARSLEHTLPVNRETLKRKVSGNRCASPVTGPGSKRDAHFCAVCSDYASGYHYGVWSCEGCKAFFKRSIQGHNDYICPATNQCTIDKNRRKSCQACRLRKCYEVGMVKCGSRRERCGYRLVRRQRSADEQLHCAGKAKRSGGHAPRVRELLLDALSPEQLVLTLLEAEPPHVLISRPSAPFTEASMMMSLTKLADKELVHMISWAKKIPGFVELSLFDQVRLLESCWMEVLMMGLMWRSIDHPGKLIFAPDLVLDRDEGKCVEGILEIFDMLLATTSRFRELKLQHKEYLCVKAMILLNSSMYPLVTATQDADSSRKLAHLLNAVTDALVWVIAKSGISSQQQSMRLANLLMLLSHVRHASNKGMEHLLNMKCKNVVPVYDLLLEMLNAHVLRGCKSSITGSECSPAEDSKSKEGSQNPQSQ
The method, boiled down:
as §1

For assay [9], the target named is T7, EVL 1-130 WH1 (domain begin residue: 1, domain end residue: 130), Q9UI08.
T7 chain: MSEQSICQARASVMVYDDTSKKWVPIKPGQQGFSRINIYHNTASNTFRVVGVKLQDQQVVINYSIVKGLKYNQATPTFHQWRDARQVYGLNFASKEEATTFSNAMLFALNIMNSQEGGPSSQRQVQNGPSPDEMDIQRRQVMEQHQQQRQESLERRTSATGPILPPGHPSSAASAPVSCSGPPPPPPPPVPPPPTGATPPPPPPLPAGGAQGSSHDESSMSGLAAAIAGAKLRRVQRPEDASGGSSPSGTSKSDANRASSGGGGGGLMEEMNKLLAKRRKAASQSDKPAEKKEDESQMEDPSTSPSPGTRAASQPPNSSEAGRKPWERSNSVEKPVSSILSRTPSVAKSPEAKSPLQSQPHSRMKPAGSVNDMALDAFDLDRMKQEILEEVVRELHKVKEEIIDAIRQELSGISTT
The method, boiled down: as §1

The target in assay [10] is EIF2S1 9-93 S1 (domain begin residue: 9, domain end residue: 93), P05198. Summed up:
as §1

EIF2S1 9-93 S1 (domain begin residue: 9, domain end residue: 93), P05198, sequence (P05198 whole entry): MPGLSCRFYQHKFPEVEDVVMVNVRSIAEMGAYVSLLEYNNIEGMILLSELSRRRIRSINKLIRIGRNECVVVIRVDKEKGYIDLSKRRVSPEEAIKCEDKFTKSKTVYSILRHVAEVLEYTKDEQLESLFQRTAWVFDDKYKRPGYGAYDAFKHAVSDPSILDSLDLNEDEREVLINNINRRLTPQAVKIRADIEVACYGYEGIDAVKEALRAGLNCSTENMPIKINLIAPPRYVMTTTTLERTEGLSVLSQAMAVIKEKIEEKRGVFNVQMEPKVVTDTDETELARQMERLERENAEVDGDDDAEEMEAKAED
EIF4E 2-217 IF4E (domain begin residue: 2, domain end residue: 217), P06730, sequence (P06730 whole entry): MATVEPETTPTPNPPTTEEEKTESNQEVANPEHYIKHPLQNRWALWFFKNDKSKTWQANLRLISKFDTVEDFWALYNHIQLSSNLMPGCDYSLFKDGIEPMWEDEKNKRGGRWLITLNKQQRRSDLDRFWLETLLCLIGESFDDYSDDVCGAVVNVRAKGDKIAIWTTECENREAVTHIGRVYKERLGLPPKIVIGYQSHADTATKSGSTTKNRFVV
PCMT1 1-227 PCMT (domain begin residue: 1, domain end residue: 227), P22061, sequence (P22061 whole entry): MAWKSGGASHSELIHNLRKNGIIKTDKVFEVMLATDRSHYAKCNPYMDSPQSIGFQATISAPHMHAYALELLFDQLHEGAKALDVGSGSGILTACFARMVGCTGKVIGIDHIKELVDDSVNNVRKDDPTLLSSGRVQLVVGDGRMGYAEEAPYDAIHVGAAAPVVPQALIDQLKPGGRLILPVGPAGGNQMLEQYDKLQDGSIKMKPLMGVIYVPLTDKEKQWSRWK

For WGAGVFLVADPQMEVV, in assay [1], the “phage ELISA signal ratio” value stood at 5. For the molecule TQVWPDDWWALGNYYE, the “phage ELISA signal ratio” value in assay [2] worked out at 32. For the molecule GQTEFVYKQMPVSGAR, in assay [2], the “phage ELISA signal ratio” value turned out to be 33.

As to QQGIGVFQDWFNHGLI, the “phage ELISA signal ratio” value in assay [1] was determined as 9.64. QYVEEGSWYMLHMYLT: in [3], the “phage ELISA signal ratio” value turned out to be 17.4. On to VQTIGTWEWDHVPVEV, for which the “phage ELISA signal ratio” value in [2] amounted to 41.

On to TQTMSWTGEKPQQWEM, for which the “phage ELISA signal ratio” value in assay [2] was 27. For FLYYYGLSHNWFGDQT, the “phage ELISA signal ratio” value in assay [4] came to 7.6.

With VDQASQTWVWWAGQAY, the “phage ELISA signal ratio” value in assay [2] is 35.9. As to SSTTGDDVLNSLTEMP, the “phage ELISA signal ratio” value in [2] was found to be 34.4.

For the molecule VHRDYQLGHEWLVFIN, the “phage ELISA signal ratio” value in [3] and in [5] was 13.1 in each case. Take TQTDVISWQEFIFMRP: in assay [2], the “phage ELISA signal ratio” value stood at 36.2.

Consider SQQWSTHYPTFFELML, for which the “phage ELISA signal ratio” value in assay [6] worked out at 3.25. With VGVYSLQDEPQKRVVV, in [1], the “phage ELISA signal ratio” value was found to be 6.15. SDHTHWQLIQWDGWML: the “phage ELISA signal ratio” value in assay [7] came to 11.6. As to TQFGETWVNWIPLTIT, the “phage ELISA signal ratio” value in [2] turned out to be 25.9. Take GVDVWLWDKQWNMWMP: the “phage ELISA signal ratio” value in [8] is 25.9. With TEMYEWMADATTNTMW, the “phage ELISA signal ratio” value in [2] worked out at 28. For the molecule AMVQTEDDWEMMWEQL, in assay [2], the “phage ELISA signal ratio” value is 17.6. The same measure, in the same setting: the result for TQTEPYKHQDQAHTRG reads 26.1. For the molecule PWGPYQSFSELDIKHE, the “phage ELISA signal ratio” value in assay [7] was found to be 17.3. Consider VQWQDQYPTFYAEMSK, for which, in [6], the “phage ELISA signal ratio” value worked out at 8.22.

As to ETQTPEWMGWLMESAI, the “phage ELISA signal ratio” value in assay [2] stood at 34.3. On to GTQTDEIFYLREYKSM, for which the “phage ELISA signal ratio” value in assay [2] came to 19.2. With TQTGFGQAHMETPHSL, the “phage ELISA signal ratio” value in assay [2] turned out to be 35.8. GIGFEWVHDGWWPMWT: the “phage ELISA signal ratio” value in assay [9] was 13.8. On to VQTEAWWPLQTPAWMV, for which, in [2], the “phage ELISA signal ratio” value came to 19.7.

Turning to EYTNWYWLGYLPETVM, the “phage ELISA signal ratio” value in assay [10] is 14.6. As to EERTWSFEEWLWMPAM, the “phage ELISA signal ratio” value in [8] came to 26.6. Regarding MEMGTQTYKWQEWAFV, the “phage ELISA signal ratio” value in assay [2] stood at 31.3.
